Measured values from the supplement of paper PMC11732987, “Enantioselective OTUD7B fragment discovery through chemoproteomics screening and high-throughput optimisation” (Communications Chemistry, 2025).

Tests used:
Experiment in all cases: log2 ratio of Biotin-Ahx-Ub-VS probe labelling (fragment/DMSO); higher = less target engagement (more negative = stronger competition), active = hit call of the paper (q ≤ 0.05, log2 ratio ≤ -1)
Settings in all cases: compound concentration: 200 uM; treatment time: 3 h
USP42 = molecular target: T1, USP42 (UniProt Q9H9J4)
T1 sequence (whole entry): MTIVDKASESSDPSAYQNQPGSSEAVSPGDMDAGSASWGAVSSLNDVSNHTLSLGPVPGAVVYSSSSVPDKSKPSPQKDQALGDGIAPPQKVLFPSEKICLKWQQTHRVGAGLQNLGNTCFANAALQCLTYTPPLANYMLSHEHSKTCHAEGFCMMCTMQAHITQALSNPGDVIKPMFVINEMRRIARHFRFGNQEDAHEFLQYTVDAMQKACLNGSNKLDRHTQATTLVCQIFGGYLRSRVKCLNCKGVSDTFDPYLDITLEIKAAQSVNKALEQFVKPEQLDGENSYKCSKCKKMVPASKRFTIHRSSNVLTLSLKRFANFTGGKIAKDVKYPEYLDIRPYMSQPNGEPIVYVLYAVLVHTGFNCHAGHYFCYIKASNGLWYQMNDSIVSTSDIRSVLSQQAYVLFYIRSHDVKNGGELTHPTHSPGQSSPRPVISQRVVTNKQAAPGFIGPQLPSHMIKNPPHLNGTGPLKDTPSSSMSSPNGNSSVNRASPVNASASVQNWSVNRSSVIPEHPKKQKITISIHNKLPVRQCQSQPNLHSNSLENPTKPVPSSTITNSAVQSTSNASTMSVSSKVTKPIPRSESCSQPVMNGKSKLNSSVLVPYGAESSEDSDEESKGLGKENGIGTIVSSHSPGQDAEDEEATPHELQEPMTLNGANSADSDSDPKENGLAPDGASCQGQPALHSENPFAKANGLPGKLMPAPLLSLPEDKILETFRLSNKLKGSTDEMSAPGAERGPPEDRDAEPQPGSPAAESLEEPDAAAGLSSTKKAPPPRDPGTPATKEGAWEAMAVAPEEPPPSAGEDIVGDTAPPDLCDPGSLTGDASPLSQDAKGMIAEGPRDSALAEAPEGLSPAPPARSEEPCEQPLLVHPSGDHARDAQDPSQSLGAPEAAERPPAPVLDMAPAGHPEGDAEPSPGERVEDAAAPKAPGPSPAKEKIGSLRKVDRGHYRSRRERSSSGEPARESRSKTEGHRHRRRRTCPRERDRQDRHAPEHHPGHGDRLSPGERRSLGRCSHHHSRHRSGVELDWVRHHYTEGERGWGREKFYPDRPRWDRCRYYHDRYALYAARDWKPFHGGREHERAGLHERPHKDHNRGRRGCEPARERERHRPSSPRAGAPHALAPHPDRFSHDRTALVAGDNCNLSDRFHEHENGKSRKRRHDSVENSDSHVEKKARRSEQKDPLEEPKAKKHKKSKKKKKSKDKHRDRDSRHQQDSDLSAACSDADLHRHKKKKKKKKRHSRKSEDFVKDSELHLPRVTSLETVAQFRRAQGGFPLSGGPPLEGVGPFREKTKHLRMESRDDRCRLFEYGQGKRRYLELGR
Outline: (§1)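 In triplicate, 495 µg of HEK293T lysate per sample was incubated with fragment at 200 µM or vehicle for 3 h. Biotin-Ahx-Ub-VS was then added to 0.5 µM final for 1 h, and labelled DUBs were captured with NeutrAvidin, digested with LysC and trypsin, and measured by diaPASEF LC-MS/MS. Data are average log2 fragment/vehicle ratios by unpaired t-test from global-median-normalised Spectronaut label-free quantities, restricted to proteins with ≥2 unique peptides.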

USP46 = USP46 (UniProt P62068)
USP46, sequence (P62068 whole entry): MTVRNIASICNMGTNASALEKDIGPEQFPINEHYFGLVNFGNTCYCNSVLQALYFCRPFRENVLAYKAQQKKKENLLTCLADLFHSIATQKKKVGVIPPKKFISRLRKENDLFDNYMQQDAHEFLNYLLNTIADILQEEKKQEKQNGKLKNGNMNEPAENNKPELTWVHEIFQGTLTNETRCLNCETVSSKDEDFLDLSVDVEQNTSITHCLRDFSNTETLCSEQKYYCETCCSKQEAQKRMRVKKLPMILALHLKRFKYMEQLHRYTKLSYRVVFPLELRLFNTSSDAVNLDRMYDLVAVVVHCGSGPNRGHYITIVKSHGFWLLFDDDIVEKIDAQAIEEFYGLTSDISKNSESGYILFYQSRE
Outline: as §1

USP47 = molecular target: T2, USP47 (UniProt Q96K76)
T2 sequence (whole entry): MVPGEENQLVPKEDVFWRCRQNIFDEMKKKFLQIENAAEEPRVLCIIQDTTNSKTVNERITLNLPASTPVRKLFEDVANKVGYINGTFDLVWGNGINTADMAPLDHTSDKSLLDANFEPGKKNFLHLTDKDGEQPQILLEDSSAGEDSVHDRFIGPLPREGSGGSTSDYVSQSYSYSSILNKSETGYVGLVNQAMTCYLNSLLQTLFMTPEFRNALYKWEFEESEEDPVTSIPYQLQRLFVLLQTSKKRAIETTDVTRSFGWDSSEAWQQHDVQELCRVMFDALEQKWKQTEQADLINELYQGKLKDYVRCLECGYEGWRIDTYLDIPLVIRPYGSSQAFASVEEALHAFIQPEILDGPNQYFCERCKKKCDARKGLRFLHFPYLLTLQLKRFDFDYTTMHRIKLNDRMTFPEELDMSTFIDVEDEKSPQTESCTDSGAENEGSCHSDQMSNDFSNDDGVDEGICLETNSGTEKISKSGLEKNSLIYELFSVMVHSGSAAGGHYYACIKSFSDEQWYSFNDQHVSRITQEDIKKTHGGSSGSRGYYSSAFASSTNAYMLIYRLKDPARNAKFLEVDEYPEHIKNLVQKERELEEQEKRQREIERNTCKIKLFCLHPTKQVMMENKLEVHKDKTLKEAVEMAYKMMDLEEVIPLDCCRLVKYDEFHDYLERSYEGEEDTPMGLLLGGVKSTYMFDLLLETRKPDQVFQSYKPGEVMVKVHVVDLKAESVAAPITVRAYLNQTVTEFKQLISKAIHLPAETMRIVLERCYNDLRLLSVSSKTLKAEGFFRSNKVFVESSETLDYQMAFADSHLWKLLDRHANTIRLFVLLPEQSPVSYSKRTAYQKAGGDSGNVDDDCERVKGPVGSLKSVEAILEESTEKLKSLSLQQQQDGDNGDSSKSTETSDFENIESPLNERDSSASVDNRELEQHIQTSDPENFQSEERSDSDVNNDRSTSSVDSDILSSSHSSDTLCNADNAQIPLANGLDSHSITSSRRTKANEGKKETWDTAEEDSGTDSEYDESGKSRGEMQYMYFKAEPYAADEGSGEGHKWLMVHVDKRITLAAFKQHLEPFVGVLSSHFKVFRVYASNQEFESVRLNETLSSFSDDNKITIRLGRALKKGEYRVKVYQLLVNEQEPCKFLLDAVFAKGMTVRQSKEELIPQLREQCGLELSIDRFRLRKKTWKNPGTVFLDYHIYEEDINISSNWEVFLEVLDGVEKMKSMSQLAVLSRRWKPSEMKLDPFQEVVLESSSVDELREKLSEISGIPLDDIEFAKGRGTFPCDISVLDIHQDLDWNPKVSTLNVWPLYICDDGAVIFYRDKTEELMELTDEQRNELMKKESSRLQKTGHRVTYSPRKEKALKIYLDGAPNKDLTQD
Outline: as §1

USP48 = molecular target: T3, USP48 (UniProt Q86UV5)
T3 sequence (whole entry): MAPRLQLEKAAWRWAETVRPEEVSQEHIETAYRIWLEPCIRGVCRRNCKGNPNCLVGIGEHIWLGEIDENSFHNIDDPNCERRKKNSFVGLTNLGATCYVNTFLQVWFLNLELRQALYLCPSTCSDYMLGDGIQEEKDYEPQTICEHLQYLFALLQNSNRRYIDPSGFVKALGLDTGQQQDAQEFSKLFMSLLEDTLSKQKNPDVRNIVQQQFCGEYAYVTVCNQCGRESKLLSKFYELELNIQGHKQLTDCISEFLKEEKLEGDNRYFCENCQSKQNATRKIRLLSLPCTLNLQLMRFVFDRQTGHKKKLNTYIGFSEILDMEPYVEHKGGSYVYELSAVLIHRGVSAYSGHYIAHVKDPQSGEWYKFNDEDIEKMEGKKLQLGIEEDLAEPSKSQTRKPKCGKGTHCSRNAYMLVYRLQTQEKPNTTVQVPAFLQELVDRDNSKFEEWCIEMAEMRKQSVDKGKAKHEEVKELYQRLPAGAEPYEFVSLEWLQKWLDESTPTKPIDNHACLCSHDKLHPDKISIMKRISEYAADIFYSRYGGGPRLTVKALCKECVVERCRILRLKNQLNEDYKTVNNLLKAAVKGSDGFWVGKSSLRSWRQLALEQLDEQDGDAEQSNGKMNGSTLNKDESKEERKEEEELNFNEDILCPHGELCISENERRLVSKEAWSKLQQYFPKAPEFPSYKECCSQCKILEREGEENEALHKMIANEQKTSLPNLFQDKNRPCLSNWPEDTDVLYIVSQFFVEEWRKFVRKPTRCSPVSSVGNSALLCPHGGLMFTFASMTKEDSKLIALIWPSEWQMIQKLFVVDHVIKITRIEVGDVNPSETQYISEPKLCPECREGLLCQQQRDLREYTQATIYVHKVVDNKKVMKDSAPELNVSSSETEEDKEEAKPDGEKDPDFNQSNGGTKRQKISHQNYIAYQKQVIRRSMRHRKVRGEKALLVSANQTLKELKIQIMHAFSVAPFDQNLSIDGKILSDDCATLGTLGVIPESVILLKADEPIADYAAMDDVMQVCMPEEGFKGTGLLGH
Outline: as §1

USP5 = molecular target: T4, USP5 (UniProt P45974)
T4 sequence (whole entry): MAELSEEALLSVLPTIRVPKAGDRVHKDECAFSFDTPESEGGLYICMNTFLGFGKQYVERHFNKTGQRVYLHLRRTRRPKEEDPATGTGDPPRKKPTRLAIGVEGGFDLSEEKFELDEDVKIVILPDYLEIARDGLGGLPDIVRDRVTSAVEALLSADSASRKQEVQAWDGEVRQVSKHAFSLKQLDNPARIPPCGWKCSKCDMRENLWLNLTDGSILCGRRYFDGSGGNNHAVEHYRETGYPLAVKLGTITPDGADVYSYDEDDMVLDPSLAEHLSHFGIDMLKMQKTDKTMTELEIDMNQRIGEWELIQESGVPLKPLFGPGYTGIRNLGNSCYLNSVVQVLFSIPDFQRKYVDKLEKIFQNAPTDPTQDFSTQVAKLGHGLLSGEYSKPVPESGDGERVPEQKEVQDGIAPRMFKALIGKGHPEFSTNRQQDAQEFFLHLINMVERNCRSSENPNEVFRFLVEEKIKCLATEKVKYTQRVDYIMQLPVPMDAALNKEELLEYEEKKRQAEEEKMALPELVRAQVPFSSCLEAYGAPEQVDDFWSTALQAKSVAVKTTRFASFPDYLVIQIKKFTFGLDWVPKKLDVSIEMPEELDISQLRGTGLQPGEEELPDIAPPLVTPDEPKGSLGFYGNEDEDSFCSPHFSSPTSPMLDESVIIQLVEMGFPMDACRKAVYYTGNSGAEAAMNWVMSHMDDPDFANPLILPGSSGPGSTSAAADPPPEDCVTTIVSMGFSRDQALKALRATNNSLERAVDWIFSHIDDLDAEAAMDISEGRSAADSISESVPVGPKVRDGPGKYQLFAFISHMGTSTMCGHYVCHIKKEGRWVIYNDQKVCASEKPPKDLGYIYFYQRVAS
Outline: as §1

USP54 = USP54 (UniProt Q70EL1)
USP54, sequence (Q70EL1 whole entry): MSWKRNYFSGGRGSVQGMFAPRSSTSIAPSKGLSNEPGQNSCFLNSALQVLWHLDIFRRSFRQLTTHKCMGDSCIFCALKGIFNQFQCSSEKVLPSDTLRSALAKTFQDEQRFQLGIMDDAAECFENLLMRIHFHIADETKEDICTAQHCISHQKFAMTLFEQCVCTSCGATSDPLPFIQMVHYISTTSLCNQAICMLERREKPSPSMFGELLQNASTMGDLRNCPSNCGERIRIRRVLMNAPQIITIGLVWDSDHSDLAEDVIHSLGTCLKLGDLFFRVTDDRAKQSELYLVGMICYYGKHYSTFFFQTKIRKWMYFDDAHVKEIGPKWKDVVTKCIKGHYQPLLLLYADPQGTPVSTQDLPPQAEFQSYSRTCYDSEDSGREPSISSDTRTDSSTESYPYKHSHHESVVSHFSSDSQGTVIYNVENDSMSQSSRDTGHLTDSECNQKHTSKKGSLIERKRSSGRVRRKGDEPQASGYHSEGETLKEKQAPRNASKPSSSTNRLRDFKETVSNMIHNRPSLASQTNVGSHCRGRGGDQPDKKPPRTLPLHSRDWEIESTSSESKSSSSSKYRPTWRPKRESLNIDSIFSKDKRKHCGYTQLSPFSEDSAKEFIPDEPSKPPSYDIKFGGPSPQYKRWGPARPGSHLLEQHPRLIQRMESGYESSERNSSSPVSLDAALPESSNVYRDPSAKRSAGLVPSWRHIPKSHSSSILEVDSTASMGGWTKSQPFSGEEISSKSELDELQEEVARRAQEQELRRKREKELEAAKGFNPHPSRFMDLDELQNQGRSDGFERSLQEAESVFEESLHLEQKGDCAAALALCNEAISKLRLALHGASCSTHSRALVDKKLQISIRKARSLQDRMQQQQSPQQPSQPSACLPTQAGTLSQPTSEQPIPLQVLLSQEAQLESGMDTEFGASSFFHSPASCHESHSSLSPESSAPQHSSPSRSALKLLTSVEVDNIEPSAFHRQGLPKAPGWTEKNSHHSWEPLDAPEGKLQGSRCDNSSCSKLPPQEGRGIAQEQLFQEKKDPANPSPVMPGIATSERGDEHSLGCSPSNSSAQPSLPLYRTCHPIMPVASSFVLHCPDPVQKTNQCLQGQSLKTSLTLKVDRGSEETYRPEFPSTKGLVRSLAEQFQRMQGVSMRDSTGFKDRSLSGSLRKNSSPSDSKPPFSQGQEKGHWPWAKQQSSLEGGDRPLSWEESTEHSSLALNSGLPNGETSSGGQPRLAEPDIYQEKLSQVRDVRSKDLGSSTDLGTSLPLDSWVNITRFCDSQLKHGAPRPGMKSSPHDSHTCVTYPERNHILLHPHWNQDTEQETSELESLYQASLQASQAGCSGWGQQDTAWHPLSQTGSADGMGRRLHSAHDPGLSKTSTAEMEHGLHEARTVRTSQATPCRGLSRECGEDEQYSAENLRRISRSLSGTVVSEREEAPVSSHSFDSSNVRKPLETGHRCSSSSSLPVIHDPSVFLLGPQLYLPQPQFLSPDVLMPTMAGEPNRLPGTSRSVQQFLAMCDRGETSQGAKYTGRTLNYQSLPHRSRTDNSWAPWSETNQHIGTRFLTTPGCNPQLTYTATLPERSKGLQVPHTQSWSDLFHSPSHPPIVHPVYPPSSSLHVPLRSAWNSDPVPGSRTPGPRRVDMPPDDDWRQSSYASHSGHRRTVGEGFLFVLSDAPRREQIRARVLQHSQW
Outline: as §1

USP7 = USP7 (UniProt Q93009)
USP7, sequence (Q93009 whole entry, looked up): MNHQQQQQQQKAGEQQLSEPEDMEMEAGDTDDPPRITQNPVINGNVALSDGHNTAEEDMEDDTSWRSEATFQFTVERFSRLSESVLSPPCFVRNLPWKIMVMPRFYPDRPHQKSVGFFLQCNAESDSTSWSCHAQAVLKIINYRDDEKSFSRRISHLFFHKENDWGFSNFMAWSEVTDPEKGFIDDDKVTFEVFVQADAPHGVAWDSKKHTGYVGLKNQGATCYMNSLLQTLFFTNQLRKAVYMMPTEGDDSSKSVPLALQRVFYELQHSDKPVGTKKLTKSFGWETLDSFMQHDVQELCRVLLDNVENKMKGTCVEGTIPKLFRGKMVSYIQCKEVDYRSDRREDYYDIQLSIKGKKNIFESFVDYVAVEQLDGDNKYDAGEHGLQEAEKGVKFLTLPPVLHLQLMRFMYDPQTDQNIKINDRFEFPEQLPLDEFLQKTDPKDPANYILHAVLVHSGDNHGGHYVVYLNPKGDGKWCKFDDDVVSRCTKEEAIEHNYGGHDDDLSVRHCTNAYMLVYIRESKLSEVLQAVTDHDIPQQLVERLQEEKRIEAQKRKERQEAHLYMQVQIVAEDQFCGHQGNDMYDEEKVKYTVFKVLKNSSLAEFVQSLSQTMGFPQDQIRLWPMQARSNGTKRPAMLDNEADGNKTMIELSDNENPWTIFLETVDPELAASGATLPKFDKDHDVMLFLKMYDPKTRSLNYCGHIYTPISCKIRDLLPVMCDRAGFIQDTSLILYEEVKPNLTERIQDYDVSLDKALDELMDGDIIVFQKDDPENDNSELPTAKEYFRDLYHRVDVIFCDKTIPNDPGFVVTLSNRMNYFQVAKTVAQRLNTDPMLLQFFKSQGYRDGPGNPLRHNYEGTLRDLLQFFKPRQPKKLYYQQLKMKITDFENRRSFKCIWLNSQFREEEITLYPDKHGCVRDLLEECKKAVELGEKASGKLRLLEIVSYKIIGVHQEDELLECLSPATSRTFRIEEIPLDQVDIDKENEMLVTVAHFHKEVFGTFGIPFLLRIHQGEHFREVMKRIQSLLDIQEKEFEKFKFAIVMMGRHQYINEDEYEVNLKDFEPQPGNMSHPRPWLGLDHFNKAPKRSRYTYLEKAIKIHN
Outline: as §1

USP8 = molecular target: T5, USP8 (UniProt P40818)
T5 sequence (whole entry): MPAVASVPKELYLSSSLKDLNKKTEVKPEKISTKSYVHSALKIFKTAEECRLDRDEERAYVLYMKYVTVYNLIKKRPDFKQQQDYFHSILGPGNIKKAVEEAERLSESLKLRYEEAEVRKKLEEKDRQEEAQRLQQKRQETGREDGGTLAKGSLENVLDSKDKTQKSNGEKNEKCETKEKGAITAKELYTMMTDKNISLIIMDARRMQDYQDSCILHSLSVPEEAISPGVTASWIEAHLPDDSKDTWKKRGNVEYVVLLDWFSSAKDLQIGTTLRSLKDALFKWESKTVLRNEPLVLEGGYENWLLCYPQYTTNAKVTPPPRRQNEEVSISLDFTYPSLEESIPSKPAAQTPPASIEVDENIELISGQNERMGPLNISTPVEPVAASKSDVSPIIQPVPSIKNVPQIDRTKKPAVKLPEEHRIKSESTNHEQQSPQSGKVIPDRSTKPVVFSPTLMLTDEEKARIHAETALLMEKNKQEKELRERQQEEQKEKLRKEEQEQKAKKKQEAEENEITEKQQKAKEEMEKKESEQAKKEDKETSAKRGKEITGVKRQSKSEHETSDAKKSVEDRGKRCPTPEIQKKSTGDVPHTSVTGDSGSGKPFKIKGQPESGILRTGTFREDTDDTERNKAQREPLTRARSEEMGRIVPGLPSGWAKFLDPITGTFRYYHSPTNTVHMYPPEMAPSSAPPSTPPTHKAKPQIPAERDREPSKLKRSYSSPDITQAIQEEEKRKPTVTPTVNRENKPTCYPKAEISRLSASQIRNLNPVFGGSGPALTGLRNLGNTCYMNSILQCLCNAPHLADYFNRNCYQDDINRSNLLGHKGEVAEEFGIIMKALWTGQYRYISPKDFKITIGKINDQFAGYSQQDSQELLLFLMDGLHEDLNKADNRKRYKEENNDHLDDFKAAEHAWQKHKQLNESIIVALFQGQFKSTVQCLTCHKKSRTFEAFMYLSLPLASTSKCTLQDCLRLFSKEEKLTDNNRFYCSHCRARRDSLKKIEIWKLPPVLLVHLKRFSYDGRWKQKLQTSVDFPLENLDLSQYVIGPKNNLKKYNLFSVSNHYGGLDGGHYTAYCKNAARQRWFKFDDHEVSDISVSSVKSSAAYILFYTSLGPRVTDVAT
Outline: as §1

Measured: log2 ratio of Biotin-Ahx-Ub-VS probe labelling

COc1cc(Cl)c(C)cc1NC(=O)CCl
inactive: USP42 -0.591 | USP46 -0.0884 | USP47 -0.965 | USP48 -0.36 | USP5 -0.267 | USP54 0.718 | USP7 -0.373 | USP8 -0.251
